# According to PubChem BioAssay (EPA / NIEHS):
# Results filed as inconclusive are left out. Calls of active or inactive are those of the source. How the source made its calls: active means hit-call score of the fitted dose curve at least 0.9, where 1 is the maximum; inconclusive means response in the unintended direction; inactive means score below 0.9.
# Molecular target: Estrogen receptor beta (Homo sapiens) (UniProt Q92731)
# Test: OT_ER_ERbERb_0480: Odyssey Thera (OT) 8-hour HEK293T Protein-Complementation Assay for Estrogen Receptor-beta/-beta Homodimer (AID 2283357);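 further: active means signal gain over DMSO baseline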
# Procedure, shortened: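 Fluorescence intensity, nuclear for agonists and nuclear plus cytoplasmic for antagonists, was quantified by laser scanning cytometry versus vehicle after 8 h treatment. The cells were HEK293T stably carrying ER beta LBD fragment-complementation partners.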
# Estrogen receptor beta (Homo sapiens), sequence (Q92731 whole entry, looked up): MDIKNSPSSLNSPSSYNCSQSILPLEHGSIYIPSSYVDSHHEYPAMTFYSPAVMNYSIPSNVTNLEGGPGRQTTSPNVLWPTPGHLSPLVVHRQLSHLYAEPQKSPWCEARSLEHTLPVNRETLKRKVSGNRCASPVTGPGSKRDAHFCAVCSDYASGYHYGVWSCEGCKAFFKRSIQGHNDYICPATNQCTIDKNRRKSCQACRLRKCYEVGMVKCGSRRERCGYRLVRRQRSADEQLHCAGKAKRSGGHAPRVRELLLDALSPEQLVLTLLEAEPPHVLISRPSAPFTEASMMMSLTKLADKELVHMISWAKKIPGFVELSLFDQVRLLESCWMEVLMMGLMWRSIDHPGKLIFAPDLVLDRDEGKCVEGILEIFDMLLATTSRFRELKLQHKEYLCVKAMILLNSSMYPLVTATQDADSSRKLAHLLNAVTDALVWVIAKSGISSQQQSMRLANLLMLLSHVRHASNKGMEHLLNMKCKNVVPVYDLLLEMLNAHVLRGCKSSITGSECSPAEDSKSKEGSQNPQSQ
Compound,outcome,AC50
CC1CC(O)CC(C)(C)C1 (stereo not given),inactive,–
C=C(C)[C@@H]1CC=C(C)C(=O)C1,inactive,–
CCCCCC(C=O)=Cc1ccccc1,inactive,–
Cc1cc(S(=O)(=O)O)ccc1N=Nc1c(O)ccc2ccccc12,inactive,–
Clc1ccc(C(c2ccccc2Cl)C(Cl)Cl)cc1 (stereo not given),–,3.87 µM (active)
O=C(c1ccccc1)C(O)c1ccccc1 (stereo not given),inactive,–
CC(CN=Cc1ccccc1O)N=Cc1ccccc1O (stereo not given),inactive,–
O=C(CC(=O)c1ccccc1)c1ccccc1,inactive,–
OCC#CCO,inactive,–
CC(C)c1ccccc1O,inactive,–
C[Si](C)(C)O[Si](C)(C)C,inactive,–
CCCC(=O)OC(C)(C)Cc1ccccc1,inactive,–
CC(C)CCCCCCCCCCCCCCC(=O)O,inactive,–
O=C1NC2NC(=O)NC2N1 (stereo not given),–,22.1 µM (active)
CCCCCCCCCC(=O)OC,inactive,–
CC(C)Nc1nc(N)nc(Cl)n1,inactive,–
O=P(O)(O)O,inactive,–
CCOc1ccccc1O,inactive,–
CCCCCCC(=O)c1ccccc1,inactive,–
CCC1(C)NC(=O)NC1=O (stereo not given),inactive,–
[O-]n1ccccc1=S.[O-]n1ccccc1=S.[Zn+2],inactive,–
O=Cc1ccccc1S(=O)(=O)O,inactive,–
CN1C(=O)c2ccccc2C1=O,inactive,–
C#CC(C)(O)CC(C)C (stereo not given),inactive,–
ON=C1CCCCC1,inactive,–
CCCCCCC(C)(C)S,inactive,–
C=C(C)C(=O)OCCOC1CC2CC1C1C=CCC21 (stereo not given),inactive,–
COc1ccccc1N=Nc1c(S(=O)(=O)O)cc2cc(S(=O)(=O)O)cc(NC(C)=O)c2c1O,inactive,–

# Molecular target: human Peroxisome Proliferator-activated Receptor alpha (PPARa), PPARA (gene 5465) (UniProt Q07869)
# Sequence (Q07869 whole entry, looked up): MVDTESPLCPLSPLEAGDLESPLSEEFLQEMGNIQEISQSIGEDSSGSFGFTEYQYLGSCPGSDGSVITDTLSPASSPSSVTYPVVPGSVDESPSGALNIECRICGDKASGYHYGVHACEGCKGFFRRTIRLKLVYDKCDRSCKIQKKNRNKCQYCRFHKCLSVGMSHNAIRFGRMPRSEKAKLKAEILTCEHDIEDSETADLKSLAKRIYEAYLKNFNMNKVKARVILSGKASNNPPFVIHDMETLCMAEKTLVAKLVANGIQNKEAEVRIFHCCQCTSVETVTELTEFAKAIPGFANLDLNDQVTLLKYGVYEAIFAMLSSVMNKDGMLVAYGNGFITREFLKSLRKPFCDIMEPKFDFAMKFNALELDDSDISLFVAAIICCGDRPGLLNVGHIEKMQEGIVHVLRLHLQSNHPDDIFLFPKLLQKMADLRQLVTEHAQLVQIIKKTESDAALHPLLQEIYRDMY
# Test: NVS_NR_hPPARa: NovaScreen (NVS) Nuclear Receptor Binding Assay for human Peroxisome Proliferator-activated Receptor alpha (PPARa) (AID 2283359);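 further: activity means loss of TR-FRET signal versus DMSO baseline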
# Procedure, shortened: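 Cell-free TR-FRET binding assay with extracted PPARα protein, read 1 h after dosing. Primary screen in duplicate at 25 uM, with actives retested in concentration series. Loss of signal versus DMSO.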
row,Compound,outcome
1,CCCCCC(C=O)=Cc1ccccc1,inactive
2,CCCCCCCC/C=C\CCCCCCCC(=O)OCC,inactive
3,Clc1ccc(C(c2ccccc2Cl)C(Cl)Cl)cc1 (stereo not given),inactive
4,CC(C)CCCCCCCCCCCCCCC(=O)O,inactive
5,O=P(O)(O)O,inactive

# Molecular target: PGR (gene 5241) (UniProt P06401)
# Sequence (P06401 whole entry, looked up): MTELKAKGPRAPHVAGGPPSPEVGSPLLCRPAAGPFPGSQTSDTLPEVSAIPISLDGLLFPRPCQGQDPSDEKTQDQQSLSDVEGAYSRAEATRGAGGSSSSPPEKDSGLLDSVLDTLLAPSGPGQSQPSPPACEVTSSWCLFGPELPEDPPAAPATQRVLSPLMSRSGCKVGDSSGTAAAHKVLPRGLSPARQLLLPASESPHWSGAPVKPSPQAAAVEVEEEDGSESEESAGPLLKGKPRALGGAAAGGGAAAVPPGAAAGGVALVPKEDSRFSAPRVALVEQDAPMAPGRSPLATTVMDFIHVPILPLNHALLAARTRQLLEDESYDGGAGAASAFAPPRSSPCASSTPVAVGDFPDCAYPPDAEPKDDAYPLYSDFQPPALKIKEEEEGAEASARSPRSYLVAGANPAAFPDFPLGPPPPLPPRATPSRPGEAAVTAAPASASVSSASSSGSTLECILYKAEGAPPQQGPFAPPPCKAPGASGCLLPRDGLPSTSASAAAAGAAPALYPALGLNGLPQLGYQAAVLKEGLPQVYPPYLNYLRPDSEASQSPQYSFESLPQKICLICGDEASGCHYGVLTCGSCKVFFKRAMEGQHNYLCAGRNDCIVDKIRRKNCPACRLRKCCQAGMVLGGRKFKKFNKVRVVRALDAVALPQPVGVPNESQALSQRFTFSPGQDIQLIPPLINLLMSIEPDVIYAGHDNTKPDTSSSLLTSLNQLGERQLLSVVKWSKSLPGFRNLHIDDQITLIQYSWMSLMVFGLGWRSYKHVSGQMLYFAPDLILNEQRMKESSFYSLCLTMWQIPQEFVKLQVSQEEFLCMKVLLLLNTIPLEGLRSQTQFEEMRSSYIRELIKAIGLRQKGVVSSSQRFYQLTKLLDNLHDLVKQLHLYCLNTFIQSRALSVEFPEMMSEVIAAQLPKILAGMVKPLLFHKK
# Test: NVS_NR_hPR: NovaScreen (NVS) Nuclear Receptor Binding Assay for human Progestron Receptor (PR) (AID 2283360);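 further: active means loss of bound radioligand signal versus DMSO baseline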
# Procedure, shortened: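 Radioligand competition binding on receptor extracted from T47D cells, read by scintillation counting 18 h after dosing. Loss of signal versus DMSO; primary screen in duplicate at 25 uM, actives followed in concentration series.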
row,Compound,outcome
1,CCC(C)c1cc([N+](=O)[O-])cc([N+](=O)[O-])c1OC(=O)OC(C)C (stereo not given),inactive
2,CS(=O)(=O)c1ccc(C2=C(c3ccccc3)C(=O)OC2)cc1,inactive
3,ClC(c1ccccc1)(c1ccccc1)c1ccccc1,inactive
4,C=C(C)C(=O)OCCOCCOCCOC(=O)C(=C)C,inactive

# Molecular target: Retinoic acid receptor alpha (Homo sapiens) (UniProt P10276)
# Sequence (P10276 whole entry, looked up): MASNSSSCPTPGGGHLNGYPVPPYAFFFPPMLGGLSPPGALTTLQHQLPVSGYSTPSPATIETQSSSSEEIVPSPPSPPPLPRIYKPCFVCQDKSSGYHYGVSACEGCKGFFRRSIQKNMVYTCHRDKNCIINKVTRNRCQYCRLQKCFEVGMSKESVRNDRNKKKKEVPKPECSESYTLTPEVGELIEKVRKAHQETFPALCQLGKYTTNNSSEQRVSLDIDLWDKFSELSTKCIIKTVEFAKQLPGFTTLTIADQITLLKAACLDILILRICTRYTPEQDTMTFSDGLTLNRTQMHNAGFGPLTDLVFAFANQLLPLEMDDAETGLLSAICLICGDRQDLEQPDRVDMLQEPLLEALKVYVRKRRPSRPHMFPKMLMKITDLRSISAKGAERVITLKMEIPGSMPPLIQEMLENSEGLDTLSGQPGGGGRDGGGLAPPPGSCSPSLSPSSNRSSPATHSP
# Test: NVS_NR_hRARa_Agonist: NovaScreen (NVS) Nuclear Receptor Binding Assay for human Retinoic Acid Alpha Receptor Agonism (RAR) (AID 2283361)
# Procedure, shortened: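 Cell-free TR-FRET binding readout with extracted receptor protein, read 2 hours after dosing; gain-of-signal fitted relative to DMSO. Screened in duplicate at 25 uM, actives then run in concentration-response.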
Compound,AC50,outcome
Cc1cc(S(=O)(=O)O)ccc1N=Nc1c(O)ccc2ccccc12,23.5 µM (active),–
O=C(CC(=O)c1ccccc1)c1ccccc1,–,inactive
[O-]n1ccccc1=S.[O-]n1ccccc1=S.[Zn+2],–,inactive
